# Rows were chosen to be rich in hits. Some 11% of all compounds tested hit in one or more screens of this group.
# PNC inhibitor: blocks assembly of the perinucleolar compartment; activity change (PNC), negative = inhibition, % at 10 µM; PC3M PTB-GFP, PNC prevalence imaging, 16 h; hits give low values; 140,000 tested, 3.1% active;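 active = readout at or below -70, meaning at least 70% loss of cells showing the perinucleolar compartment, a nuclear body marking cancer cells; inconclusive = readout between -30 and a set limit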;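 also: plate controls were DMSO wells for no effect and camptothecin positive control wells for full effect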
#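 Read-out is percentage of cells bearing a perinucleolar compartment, from automated 20x imaging of fixed, Hoechst-stained PC3M PTB-GFP cells. Cells were seeded 4 h, then exposed 16 h to compound (23 nl of library stock) in duplicate plates.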
# HPGD inh: inhibitors of human 15-hydroxyprostaglandin dehydrogenase (HPGD) | P15428 | purified HPGD, NADH fluorescence kinetic, PGE2 substrate | Potency, µM, inactives show at the highest dose activity change, negative = inhibition, hits mostly inhibitors | 150,000 tested, 4.3% active | AID 894; also: potency is read from the fitted curve at half-maximal effect
# Target sequence (P15428 whole entry, looked up): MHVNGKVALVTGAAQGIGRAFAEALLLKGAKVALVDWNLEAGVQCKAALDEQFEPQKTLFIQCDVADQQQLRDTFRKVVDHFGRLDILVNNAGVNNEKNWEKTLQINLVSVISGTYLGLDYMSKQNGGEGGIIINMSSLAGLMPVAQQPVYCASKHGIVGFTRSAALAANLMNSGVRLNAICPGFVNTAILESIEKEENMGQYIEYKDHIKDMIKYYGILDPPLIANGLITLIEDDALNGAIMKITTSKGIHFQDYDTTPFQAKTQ
#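 20 nM HPGD preincubated 15 min at room temperature with compound in 50 mM Tris-HCl pH 8, 0.01% Tween 20. Started with 1 mM NAD+ and 30 uM prostaglandin E2; NADH fluorescence (360/450 nm) read 5 times over 30-s intervals, last minus first.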
# ALDH1A1 inh: blocks purified human ALDH1A1 activity | P00352 | Purified ALDH1A1, NADH fluorescence, propionaldehyde substrate | Potency, µM (series often up to 75.3 µM), for inactives: top-dose activity, negative = inhibition, actives largely listed as inhibitors | 220,000 tested, 7.3% active;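 also: potency is read from the fitted curve at half-maximal effect; plate controls were no enzyme wells and a reference inhibitor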
# Active calls of the source: *; ? = inconclusive; / = no result given; [ ] = dose if it differs, or a comment. Unless noted, calls follow the shape of the dose curve; as a rule, active = well fitted inhibition curve with a large enough effect (not every such curve was filed as active); inconclusive = small, poorly fitted or top-dose-only effect, or another doubt; inactive = no such curve, though single readings can be large or run the other way. Unless noted, % is scaled to controls: 0 for no effect and ±100 for the full control effect.
SMILES,PNC inhibitor,HPGD inh,ALDH1A1 inh
Cc1c(C(=O)C(=O)NCC2CCCO2)c2ccccc2n1C (configuration not stated),/,/,-2%
Cc1ccccc1CSc1nc(-c2ccccc2)cc(=O)[nH]1,-18,/,6%
COc1cccc(C(=O)Nc2nc(-c3ccncc3)cs2)c1,/,/,20µM*
COc1ccc(NC(=S)NCCSc2ccc(Cl)cc2)c(OC)c1,-1,16µM*,20µM*
CC(C)(C)NC(=O)COC(=O)/C=C/c1ccc(F)cc1,-4,-8%,1%
COCCN(CCOC)c1nc(S(=O)(=O)c2ccc(C)cc2)c(Cl)s1,26,-8%,-16%
COc1ccc(-c2nc3c(c4c2C[C@H](c2ccccc2)OC4)CN(S(=O)(=O)c2ccc4c(c2)OCCN4C)CC3)c(C)c1,/,0%,?
Cc1ccc(C)c(-n2nnnc2SCC(=O)Nc2cccc(-c3nnc4n3CCCCC4)c2)c1,5,-17%,7.1µM*
O=C(O)CCCCCN1C(=O)/C(=C/c2ccncc2)SC1=S,?,-17%,-15%
CCN(CC(=O)Nc1ccc(C(C)=O)cc1)CC(=O)Nc1ccccc1C(F)(F)F,/,/,10µM*
COC(=O)c1[nH]c2c(c1C)C(=O)CC(c1cc(OC)ccc1OC)C2 (configuration not stated),?,5%,4%
Cc1ccc(N(C(=O)Cn2nnc3ccccc32)C(C(=O)NCc2ccccc2)c2ccccn2)cc1 (configuration not stated),-7,1%,4%
O=C(CSc1nnnn1-c1ccccc1)Nc1ccc(Cl)cc1,14,-9%,?
O=C(O)c1c(F)c(F)c(F)c(F)c1-c1ccc(Cl)cc1,41,-8%,3%
Cc1sc2nc(SCC(=O)N(C)C)[nH]c(=O)c2c1C,41,-29%,-2%
CCOC(=O)CCC(=O)Nc1cccc([N+](=O)[O-])c1,21,-6%,6%
O=C(Cn1c(CO)nc2ccccc21)NC1CCCCCC1,/,/,-2%
CC(C)(C)CC(C)(C)NCC(=O)Nc1c2c(nc3ccccc13)CCC2,/,/,9.5µM*
Cc1nnc(SCC(=O)Nc2ccc(S(=O)(=O)N3CCCC3)cc2)n1N,24,-13%,?
Cc1sc2nc(SCC(=O)N3CCCC3)[nH]c(=O)c2c1C,-80*,18µM*,?
Cc1cccc(C(=O)c2c(N)sc3c2CCC(C)C3)c1 (configuration not stated),-14,/,7.9µM*
COc1ccc(Cc2nn3c(-c4ccccc4OC)nnc3s2)cc1,-4,28µM*,11µM*
O=C(Nc1ccc(N2CCCCC2)cc1)c1cc([N+](=O)[O-])cc([N+](=O)[O-])c1,/,/,14%
O/N=C(\c1ccc(Cl)cc1Cl)c1ncc(C(F)(F)F)cc1Cl,17,25µM*,?
CCCCC(=O)Nc1ccc(C(=O)Nc2ccc(S(=O)(=O)Nc3nccc(C)n3)cc2)cc1,54,-16%,?
SMILES,PNC inhibitor,HPGD inh,ALDH1A1 inh
COc1ccc(NCC(=O)n2c(C)c(C)c3ccccc32)cc1,/,/,7.9µM*
COc1ccccc1CNc1ccnc(-c2ccccc2CN(C)C)n1,/,/,-5%
Clc1ncnc2scc(-c3ccccc3)c12,-8,-9%,4%
O=C(N/N=C/c1cccs1)c1cc(-c2cccc3ccccc23)n[nH]1,13,25µM*,-1%
CCOCc1nnc(NC(=O)c2cc(Cl)ccc2OC)s1,24,14µM*,?
Cc1c(C(=O)O)[nH]c2c1C(=O)CC(c1ccccc1)C2 (configuration not stated),25,-12%,11%
CCOC(=O)N1CCN(C(=O)c2cc3c(s2)-c2ccc(Cl)cc2S(=O)(=O)C3)CC1,/,/,-3%
CC(C)(C)NS(=O)(=O)c1ccc(/C=C/C(=O)O)cc1,/,/,0%
O=C(c1csc2c1CCCC2)N1CCN(c2ccccc2)CC1,-80*,-7%,-13%
COc1ccc(-c2noc(-c3ccccc3C(=O)NCC3CCCO3)n2)cc1 (configuration not stated),/,/,1%
CCOC(=O)CNc1c(-c2ccc(O)cc2)nc2ccc(Cl)cn12,4,-30%,7.1µM*
CCOC(=O)c1nccnc1C(=O)Nc1ccc(C(F)(F)F)cc1,/,/,2%
CC(=O)/C(=N/Nc1ccccc1)N1CCOCC1,?,-20%,-4%
CCOC(=O)c1sc(Nc2ccc(OCC)cc2)nc1C,/,/,5%
CSc1nc2ncc(C(=O)O)c(N)n2n1,/,/,0%
COc1ccccc1NC(=O)c1ccc(NC(=O)CSc2nnnn2C)cc1,22,-26%,0.79µM*
Cc1cc(C)cc(NC(=O)c2ccc([N+](=O)[O-])o2)c1,/,/,-3%
COc1ccc(C(=O)OCCN2CCOCC2)cc1OC,?,/,7%
CCC1=NN(S(=O)(=O)c2ccc(C)cc2)C(O)(C(F)(F)F)C1 (configuration not stated),/,/,-15%
CC1=[N+]([O-])C(C)(C)N(O)C1(C)C,/,/,16%
CCOc1ccccc1Nc1nc(-c2sc(NC(=O)c3ccc([N+](=O)[O-])cc3)nc2C)cs1,-24,-3%,0.79µM*
Cn1ccnc1SCC(=O)Nc1ccc2c(c1)OC(F)(F)O2,/,/,0%
N#C/C(=C\c1c(N(Cc2ccccc2)Cc2ccccc2)nc2ccccn2c1=O)C(N)=O,-8,-4%,?
CCCNC(=O)CC1C(=O)N(Cc2ccccc2)C(C)c2nc3ccccc3n21 (configuration not stated),1,0%,5%
O=C(O)c1ccc(C(=O)c2ccccc2)c(C(=O)O)c1,/,-2%,20%[13.5 µM]
SMILES,PNC inhibitor,HPGD inh,ALDH1A1 inh
CCC(CC)c1nnc(NC(=O)c2c(C)nn(Cc3ccccc3Cl)c2C)s1,33,-15%,?
CC(C)C[C@@H](CC(=O)N[C@@H](CCC(=O)O)CC(=O)O)NC(=O)[C@@H]1CNCC[C@H]1NC(=O)C[C@H](CCCN)NC(=O)C[C@H](Cc1ccccc1)NC(=O)[C@@H]1CNCC[C@H]1N,/,-11%,-7%
CCCS(=O)(=O)c1nnnn1-c1cccc(OC)c1,-5,22µM*,1.4µM*
CCOc1ccc(NC(=S)Nc2ccc3nsnc3c2)cc1,1,28µM*,3.5µM*
O=C(NCc1ccccc1C(F)(F)F)C12CN(Cc3ccccc3)CC1C(c1ccc([N+](=O)[O-])cc1)=NO2 (configuration not stated),-119*,-17%,25µM*
COc1cc2c(cc1OC)C(c1ccccc1)N(C(=O)CCl)CC2 (configuration not stated),62,-11%,?
CN(CCOC(=O)c1ccc2c(c1)OCCO2)Cc1ccccc1,-25,-5%,8%
Cc1csc(=NC(=O)c2ccccc2)n1Cc1ccco1,31,-16%,3%
COc1ccc(C2C(C(=O)Nc3ccccc3)=C(C)N=C3SCC(=O)N32)cc1 (configuration not stated),200,-9%,?
COCCOC(=O)C1=C(C)OC(N)=C(C#N)C1c1ccc2c(c1)OCO2 (configuration not stated),29,32µM*,13µM*
CC(C)(C)n1nc2c(c1NC(=O)Cc1ccccc1)CS(=O)(=O)C2,/,/,6%
COc1ccc(/C=N\NC(=O)c2cc(O)c(O)c(O)c2)cc1CN1CCN(c2ccc(F)cc2)CC1,-13,-23%,13µM*
C[C@H](NC(=O)OC(C)(C)C)c1nnc(SCC(=O)c2ccc(Cl)cc2)o1,43,-7%,1%
O=C(N/N=C/c1cccs1)c1cc(C2CC2)nc2ccccc12,-18,-20%,-4%
Cc1c(C(=O)C(=O)N2CC=C(c3ccccc3)CC2)c2ccccc2n1C,?,-13%,-3%
